Several values for one entry are separate records, joined by “and”; a condition that tells them apart may be missing. Equal entries are not always repeated. Some structures have more than one record in an assay (separate samples or runs), and their calls can disagree. Activity calls are given as the source filed them. How the source made its calls: active means hit-call score of the fitted dose curve at least 0.9, where 1 is the maximum; inactive means score below 0.9.
Experiments:
[1] = read-out: Interleukin-8 (IL8), CXCL8 (gene 3576); assay: BSK_KF3CT_IL8: BioMAP Diversity Plus: KF3CT Assay for Interleukin-8 (IL8) Biomarker Activity (AID 2284254); conditions: primary human keratinocytes with fibroblasts
Summary of the method: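 ELISA detection of IL-8 from a human skin co-culture, keratinocytes with foreskin fibroblasts, at 24 h following chemical exposure, with gain of signal scored against DMSO controls.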

[2] = read-out: Macrophage Inflammatory Protein-1 Alpha (MIP1a), CCL3 (gene 6348); assay: BSK_IMphg_MIP1a: BioMAP Diversity Plus: IMphg Assay for Macrophage Inflammatory Protein-1 Alpha (MIP1a) Biomarker Activity (AID 2284255); conditions: primary human endothelial cells with macrophages
Summary of the method: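 Co-culture of human venular endothelial cells and macrophages exposed to compounds for 24 h; MIP-1a measured by ELISA relative to DMSO. Cytotoxicity assessed in parallel cultures by sulforhodamine B total-protein staining at 560 nm.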

[3] = read-out: Plasminogen activator inhibitor-1 (PAI1), SERPINE1 (gene 5054); assay: BSK_MyoF_PAI1: BioMAP Diversity Plus: MyoF Assay for Plasminogen activator inhibitor-1 (PAI1) Biomarker Activity (AID 2284256); conditions: primary human lung fibroblasts;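 further: PAI-1 read 24 h after compound addition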
Summary of the method: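 Activity reflects increased PAI-1, determined by ELISA and compared with DMSO, in human lung fibroblasts treated for 24 h.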

CD69, CD69 (gene 969) = assay: BSK_IMphg_CD69: BioMAP Diversity Plus: IMphg Assay for CD69 Biomarker Activity (AID 2284257); conditions: primary human endothelial cells with macrophages
Summary of the method: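 Human venular endothelial cells co-cultured with macrophages; CD69 quantified by ELISA 24 h after compound addition. Activity fitted in the positive direction relative to DMSO baseline; cytotoxicity tracked in parallel cultures via SRB total-protein staining.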

[4] = read-out: Eotaxin 3, CCL26 (gene 10344); assay: BSK_BF4T_Eotaxin3: BioMAP Diversity Plus: BF4T Assay for Eotaxin 3 Biomarker Activity (AID 2284258); conditions: primary human bronchial epithelial cells with fibroblasts
Summary of the method: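 Co-culture of human bronchial epithelial cells and dermal fibroblasts, exposed to chemicals for 24 h versus DMSO. Eotaxin-3 quantified by ELISA; cytotoxicity checked in parallel cultures by sulforhodamine B total-protein staining.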

[5] = read-out: Intercellular Adhesion Molecule 1 (ICAM1), ICAM1 (gene 3383); assay: BSK_BF4T_ICAM1: BioMAP Diversity Plus: BF4T Assay for Intercellular Adhesion Molecule 1 (ICAM1) Biomarker Activity (AID 2284260); conditions: primary human bronchial epithelial cells with fibroblasts
Summary of the method: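 Co-culture of human bronchial epithelial cells and dermal fibroblasts exposed 24 h to chemical; cell-surface ICAM-1 quantified by ELISA. Parallel SRB total-protein staining assessed cytotoxicity; activity fitted relative to DMSO.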

[6] = read-out: Interleukin-8 (IL8), CXCL8 (gene 3576); assay: BSK_MyoF_IL8: BioMAP Diversity Plus: MyoF Assay for Interleukin-8 (IL8) Biomarker Activity (AID 2284261); conditions: primary human lung fibroblasts
Summary of the method: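 In this multiplexed primary-cell system, fibroblasts from human lung are treated with chemicals, and IL-8 is detected by ELISA at 24 h, with DMSO serving as the negative reference.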

CD90, THY1 (gene 7070) = assay: BSK_BF4T_CD90: BioMAP Diversity Plus: BF4T Assay for CD90 Biomarker Activity (AID 2284262); conditions: primary human bronchial epithelial cells with fibroblasts
Summary of the method: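 Co-culture of human bronchial epithelial cells and dermal fibroblasts, 24 h compound exposure. Cell-surface CD90 measured by ELISA relative to DMSO; parallel SRB total-protein staining for cytotoxicity.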

[7] = read-out: Interleukin-8 (IL8), CXCL8 (gene 3576); assay: BSK_BF4T_IL8: BioMAP Diversity Plus: BF4T Assay for Interleukin-8 (IL8) Biomarker Activity (AID 2284263); conditions: primary human bronchial epithelial cells with fibroblasts
Summary of the method: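 Human bronchial epithelial cells with dermal fibroblasts co-culture; IL-8 measured by ELISA 24 hours after dosing, fitted vs DMSO. Cytotoxicity tracked in parallel cultures by SRB total-protein staining.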

[8] = read-out: Interleukin-1 alpha (IL1a), IL1A (gene 3552); assay: BSK_BF4T_IL1a: BioMAP Diversity Plus: BF4T Assay for Interleukin-1 alpha (IL1a) Biomarker Activity (AID 2284264); conditions: primary human bronchial epithelial cells with fibroblasts
Summary of the method: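 Human bronchial epithelial cells co-cultured with dermal fibroblasts, dosed and read at 24 h. Secreted/surface IL-1α quantified by ELISA; gain-of-signal fitted relative to DMSO baseline. Parallel SRB total-protein staining tracked cytotoxicity.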

Decorin, DCN (gene 1634) = assay: BSK_MyoF_Decorin: BioMAP Diversity Plus: MyoF Assay for Decorin Biomarker Activity (AID 2284265); conditions: primary human lung fibroblasts
Summary of the method: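 Lung fibroblast cultures, 24 h chemical exposure. Decorin by ELISA, positive fitting direction, DMSO baseline.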

KRT18 (gene 3875) = assay: BSK_BF4T_Keratin818: BioMAP Diversity Plus: BF4T Assay for Keratin 818 Biomarker Activity (AID 2284266); conditions: primary human bronchial epithelial cells with fibroblasts
Summary of the method: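 Co-culture of human bronchial epithelial cells and dermal fibroblasts, chemical exposure 24 h. Keratin 8/18 measured by ELISA; positive-direction fit vs DMSO. SRB total protein run in parallel cultures for cytotoxicity.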

[9] = BSK_MyoF_SRB: Viability Assessment in the BioMAP Diversity Plus: MyoF Assay (AID 2284267); conditions: primary human lung fibroblasts;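 further: total protein by SRB absorbance in parallel cultures as cytotoxicity measure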
Summary of the method: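 Cytotoxicity in primary human lung fibroblasts is gauged by SRB total-protein staining 24 h after dosing, with DMSO as the negative control.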

[10] = read-out: Matrix Metallopeptidase 1 (MMP1), MMP1 (gene 4312); assay: BSK_MyoF_MMP1: BioMAP Diversity Plus: MyoF Assay for Matrix Metallopeptidase 1 (MMP1) Biomarker Activity (AID 2284268); conditions: primary human lung fibroblasts
Summary of the method: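 MMP1 measured by ELISA 24 h after dosing primary human lung fibroblasts; cytotoxicity checked in parallel cultures by sulforhodamine B total-protein staining read at 560 nm.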

[11] = read-out: TIMP metallopeptidase inhibitor 1 (TIMP1), TIMP1 (gene 7076); assay: BSK_MyoF_TIMP1: BioMAP Diversity Plus: MyoF Assay for TIMP metallopeptidase inhibitor 1 (TIMP1) Biomarker Activity (AID 2284269); conditions: primary human lung fibroblasts
Summary of the method: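 Primary human lung fibroblasts, MyoF multiplex system; chemical exposure 24 h; TIMP-1 by ELISA; positive fitting direction vs DMSO control.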

[12] = read-out: Matrix Metallopeptidase 1 (MMP1), MMP1 (gene 4312); assay: BSK_BF4T_MMP1: BioMAP Diversity Plus: BF4T Assay for Matrix Metallopeptidase 1 (MMP1) Biomarker Activity (AID 2284270); conditions: primary human bronchial epithelial cells with fibroblasts
Summary of the method: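 Co-culture of human bronchial epithelial cells and dermal fibroblasts; MMP-1 levels measured by ELISA 24 hours after chemical dosing, relative to DMSO. Cytotoxicity checked in parallel cultures by SRB total-protein staining.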

[13] = read-out: Matrix Metallopeptidase 3 (MMP3), MMP3 (gene 4314); assay: BSK_BF4T_MMP3: BioMAP Diversity Plus: BF4T Assay for Matrix Metallopeptidase 3 (MMP3) Biomarker Activity (AID 2284271); conditions: primary human bronchial epithelial cells with fibroblasts
Summary of the method: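 Co-culture of human bronchial epithelial cells and dermal fibroblasts dosed 24 h; MMP-3 measured by ELISA, positive-direction fit versus DMSO. Cytotoxicity tracked by SRB total-protein staining (560 nm) in parallel cultures.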

[14] = read-out: Tissue plasminogen activator (tPA), PLAT (gene 5327); assay: BSK_BF4T_tPA: BioMAP Diversity Plus: BF4T Assay for Tissue plasminogen activator (tPA) Biomarker Activity (AID 2284272); conditions: primary human bronchial epithelial cells with fibroblasts
Summary of the method: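 tPA level quantified by ELISA at 24 h post-treatment in bronchial epithelial/dermal fibroblast co-cultures, gain of signal scored against DMSO baseline. Parallel cultures stained with 0.1% SRB (560 nm) to flag overt cytotoxicity.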

[15] = read-out: Plasminogen Activator Inhibitor-1 (PAI1), SERPINE1 (gene 5054); assay: BSK_BF4T_PAI1: BioMAP Diversity Plus: BF4T Assay for Plasminogen Activator Inhibitor-1 (PAI1) Biomarker Activity (AID 2284273); conditions: primary human bronchial epithelial cells with fibroblasts
Summary of the method: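 Co-culture of human bronchial epithelial cells and dermal fibroblasts exposed to compound for 24 h. PAI-1 measured by ELISA; activity fitted in positive direction versus DMSO. Parallel SRB staining assessed overt cytotoxicity.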

[16] = read-out: Monocyte Chemoattractant Protein-1 (MCP1), CCL2 (gene 6347); assay: BSK_BF4T_MCP1: BioMAP Diversity Plus: BF4T Assay for Monocyte Chemoattractant Protein-1 (MCP1) Biomarker Activity (AID 2284259); conditions: primary human bronchial epithelial cells with fibroblasts
Summary of the method: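 Co-culture of bronchial epithelial cells and dermal fibroblasts dosed with chemical; MCP-1 measured by ELISA 24 h later. Activity fitted in positive direction versus DMSO; cytotoxicity checked by SRB staining in parallel cultures.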

Measured: AC50

O=C(Cl)C(F)(F)C(F)(F)C(F)(F)C(F)(F)C(F)(F)C(F)(F)F
not listed: [16]
inactive: all other assays above

C=CC(=O)OCC(F)(F)C(F)(F)C(F)(F)C(F)(F)C(F)(F)C(F)(F)C(F)(F)C(F)F
inactive: [1] | [2] | [3] | CD69, CD69 (gene 969) | [4] | [5] | [6] | CD90, THY1 (gene 7070) | [7] | [8] | Decorin, DCN (gene 1634) | KRT18 (gene 3875) | [11] | [12] | [13] | [14] | [15]
active: Decorin, DCN (gene 1634) 10.3 µM | [10] 39.7 µM and 30 µM

OCC(O)CC(F)(F)C(F)(F)C(F)(F)C(F)(F)F (configuration not stated)
inactive: [1] | [2] | CD69, CD69 (gene 969) | [4] | [5] | [6] | CD90, THY1 (gene 7070) | [7] | [8] | Decorin, DCN (gene 1634) | KRT18 (gene 3875) | [9] | [10] | [11] | [12] | [13] | [14] | [15]
active: [7] 0.22 µM

CNS(=O)(=O)C(F)(F)C(F)(F)C(F)(F)C(F)(F)C(F)(F)C(F)(F)C(F)(F)C(F)(F)F
inactive: [2] | [3] | CD69, CD69 (gene 969) | [5] | [6] | CD90, THY1 (gene 7070) | [7] | [8] | Decorin, DCN (gene 1634) | KRT18 (gene 3875) | [10] | [11] | [12] | [13] | [14] | [15]
active: [1] 8.13 µM and 9.41 µM | [4] 3.88 µM and 220 nM | [6] 9.75 µM | [7] 46.3 µM | [13] 13.3 µM

NC(=O)C(F)(F)C(F)(F)C(F)(F)C(F)F
not listed: [3]
inactive: all other assays above
